PMC5540273 (PLoS ONE, 2017)

How the values were obtained:
Settings in all cases: concentration: 1 μM, replicates: in singlicate; n = 1
MST1R = system: MST1R
MST1 = system: T1, MST1
T1 construct: gene STK4

MST2 = system: T2, MST2
T2 construct: gene STK3

MST3 = system: T3, MST3
T3 construct: gene STK24

MST4 = system: MST4
MTOR = system: MTOR
MUSK = system: MUSK
MYLK2 = system: MYLK2
MYLK4 = system: MYLK4
MYLK = system: MYLK
MYO3A = system: MYO3A
MYO3B = system: MYO3B
NDR1 = system: T4, NDR1
T4 construct: gene STK38

NDR2 = system: NDR2
NEK10 = system: NEK10
NEK11 = system: NEK11
NEK1 = system: NEK1
NEK2 = system: NEK2
NEK3 = system: NEK3
NEK4 = system: NEK4
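Further: KINOMEscan kinase panel screen.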

| Compound | %Inh (MST1R) | %Inh (MST1) | %Inh (MST2) | %Inh (MST3) | %Inh (MST4) | %Inh (MTOR) | %Inh (MUSK) | %Inh (MYLK2) | %Inh (MYLK4) | %Inh (MYLK) | %Inh (MYO3A) | %Inh (MYO3B) | %Inh (NDR1) | %Inh (NDR2) | %Inh (NEK10) | %Inh (NEK11) | %Inh (NEK1) | %Inh (NEK2) | %Inh (NEK3) | %Inh (NEK4) |
| --- | --- | --- | --- | --- | --- | --- | --- | --- | --- | --- | --- | --- | --- | --- | --- | --- | --- | --- | --- | --- |
| COc1ccc(Nc2nccc(N3CCC(NC(=O)C(C)c4ccc(Cl)cc4)C3)n2)cc1 (centres unmarked) [GSK1379735] | 39% | 44% | 26% | 0% | 3% | 26% | 24% | 3% | 2% | 11% | 0% | 7% | 0% | 0% | 7% | 0% | 0% | 13% | 0% | 10% |
| COc1nccc(-c2c(-c3ccc(F)cc3)ncn2CCCN2CCOCC2)n1 [SB-282852] | 0% | 0% | 22% | 0% | 0% | 0% | 0% | 56% | 0% | 18% | 5% | 0% | 16% | 0% | 0% | 2% | 0% | 0% | 29% | 0% |
| COc1ccc(Nc2nccc(N3CCC(NC(=O)C(C)c4ccc(Cl)cc4)CC3)n2)cc1 (centres unmarked) [GSK1379812] | 54% | 44% | 0% | 0% | 0% | 3% | 0% | 6% | 6% | 4% | 24% | 0% | 39% | 0% | 43% | 0% | 0% | 4% | 53% | 0% |
| CNC(=O)c1ccc(C)c(-n2c(C)cc(OCc3ccc(F)cc3F)c(Br)c2=O)c1 | 0% | 0% | 0% | 0% | 0% | 33% | 6% | 9% | 3% | 0% | 0% | 0% | 0% | 0% | 0% | 0% | 0% | 0% | 12% | 0% |
| Cc1nccc(-c2c(-c3ccc(F)cc3)ncn2CCCN2CCOCC2)n1.Cl [SB-282975] | 0% | 7% | 5% | 0% | 5% | 21% | 0% | 6% | 0% | 30% | 0% | 0% | 3% | 7% | 0% | 16% | 0% | 4% | 27% | 0% |
| CC(=O)c1cccc(NC(=O)NC2CCN(c3ccnc(Nc4ccc(F)cc4)n3)C2)c1 (centres unmarked) [GSK1379710] | 31% | 0% | 22% | 3% | 0% | 21% | 8% | 0% | 21% | 11% | 43% | 0% | 12% | 38% | 0% | 6% | 3% | 8% | 8% | 0% |
| COc1ccc(Nc2nccc(N3CCC(NC(=O)c4cc5ccccc5s4)C3)n2)cc1 (centres unmarked) [GSK1379738] | 27% | 0% | 0% | 0% | 0% | 15% | 0% | 0% | 3% | 11% | 11% | 0% | 0% | 0% | 16% | 0% | 2% | 1% | 15% | 0% |
| Cc1ccccc1Cn1ccn2c(=O)cc(N3CCOCC3)nc12 [GSK2269905] | 17% | 0% | 0% | 0% | 0% | 9% | 2% | 8% | 0% | 0% | 7% | 0% | 12% | 0% | 2% | 0% | 0% | 13% | 11% | 16% |
| FC(F)(F)c1ccccc1-c1cc(-c2c[nH]nc2-c2ccccn2)ccn1 [GW679396] | 13% | 4% | 0% | 5% | 0% | 0% | 0% | 26% | 0% | 8% | 10% | 0% | 22% | 0% | 9% | 10% | 0% | 19% | 0% | 0% |
| Cc1ccccc1-c1cc(-c2c[nH]nc2-c2ccccn2)ccn1 [GW680061] | 12% | 0% | 0% | 0% | 10% | 30% | 10% | 0% | 0% | 1% | 0% | 0% | 0% | 0% | 4% | 11% | 0% | 0% | 0% | 11% |
| COc1ccc(CSc2nnc(-c3ccc4nccn4c3)o2)cc1C(F)(F)F | 0% | 0% | 0% | 15% | 7% | 0% | 9% | 8% | 21% | 0% | 2% | 0% | 14% | 12% | 13% | 0% | 3% | 0% | 0% | 4% |
| COc1ccc2cc(-c3nc(-c4ccccc4C(C)C)[nH]c3-c3ccncc3)ccc2c1 [SB-660566] | 42% | 7% | 58% | 0% | 0% | 31% | 18% | 15% | 4% | 0% | 0% | 0% | 18% | 0% | 45% | 4% | 41% | 0% | 0% | 15% |
| CNc1nc(-c2ccc3c(N)n[nH]c3c2)cc(N2C[C@@H](C(=O)Nc3ccccc3)CC[C@H]2C)n1 [GSK2298859] | 26% | 0% | 0% | 0% | 4% | 3% | 0% | 9% | 0% | 11% | 27% | 0% | 22% | 0% | 13% | 0% | 0% | 0% | 0% | 0% |
| CC(C)c1ccc(O)cc1Nc1ccnc2ccc(C(F)(F)F)cc12 [GW482059] | 0% | 0% | 0% | 0% | 0% | 6% | 3% | 3% | 0% | 3% | 0% | 0% | 0% | 0% | 0% | 22% | 0% | 2% | 0% | 0% |
| CNCc1ccc2nc(NC(=O)c3ccc(C(C)(C)C)cc3)cn2c1 | 18% | 16% | 25% | 7% | 24% | 2% | 0% | 7% | 1% | 24% | 2% | 0% | 34% | 3% | 20% | 34% | 28% | 2% | 18% | 7% |
| O=c1cc(N2CCOCC2)nc2n(Cc3cccc(Cl)c3Cl)c3ccccc3n12 [GSK2299009] | 44% | 39% | 9% | 6% | 0% | 19% | 39% | 17% | 13% | 31% | 0% | 6% | 33% | 0% | 9% | 0% | 0% | 14% | 3% | 8% |

| Compound | %Inh (MST1R) | %Inh (MST1) | %Inh (MST2) | %Inh (MST3) | %Inh (MST4) | %Inh (MTOR) | %Inh (MUSK) | %Inh (MYLK2) | %Inh (MYLK4) | %Inh (MYLK) | %Inh (MYO3A) | %Inh (MYO3B) | %Inh (NDR1) | %Inh (NDR2) | %Inh (NEK10) | %Inh (NEK11) | %Inh (NEK1) | %Inh (NEK2) | %Inh (NEK3) | %Inh (NEK4) |
| --- | --- | --- | --- | --- | --- | --- | --- | --- | --- | --- | --- | --- | --- | --- | --- | --- | --- | --- | --- | --- |
| Cn1cncc1-c1cc2c(Nc3ccc(OCc4ccccc4)cc3)ncnc2cn1 [GW281179] | 49% | 0% | 0% | 0% | 0% | 3% | 12% | 10% | 0% | 9% | 10% | 0% | 10% | 0% | 17% | 13% | 0% | 0% | 0% | 5% |
| O=C(Nc1n[nH]c2cc(-c3ccsc3)ccc12)C1CC1 [SB-732932] | 22% | 0% | 34% | 16% | 27% | 0% | 11% | 97.1% | 22% | 24% | 12% | 0% | 18% | 0% | 0% | 41% | 0% | 21% | 24% | 3% |
| CC(=O)c1c(C)c2cnc(Nc3ccn(C)n3)nc2n(C2CCCC2)c1=O | 4% | 2% | 0% | 10% | 0% | 14% | 0% | 0% | 0% | 0% | 0% | 0% | 0% | 4% | 15% | 0% | 0% | 0% | 22% | 0% |
| O=c1cc(N2CCOCC2)nc2n(Cc3ccccc3F)ccn12 [GSK2297428] | 26% | 8% | 0% | 0% | 0% | 13% | 0% | 0% | 0% | 12% | 13% | 0% | 34% | 0% | 1% | 0% | 0% | 0% | 0% | 0% |
| CN1c2ccc(-c3ccc(C(N)=O)cc3)cc2-c2[nH]ncc2S1(=O)=O | 0% | 0% | 0% | 0% | 2% | 14% | 0% | 0% | 0% | 73% | 0% | 11% | 26% | 3% | 0% | 0% | 0% | 0% | 35% | 0% |
| COc1cc2ncnc(Nc3cccc(Br)c3)c2cc1OC.Cl [GI230329] | 30% | 0% | 0% | 1% | 0% | 0% | 0% | 7% | 5% | 0% | 20% | 0% | 26% | 12% | 21% | 41% | 0% | 0% | 6% | 0% |
| COC(=O)c1cccc(NC(=O)NC2CCN(c3ccnc(Nc4ccc(F)cc4)n3)C2)c1 (centres unmarked) [GSK1379725] | 39% | 0% | 0% | 0% | 0% | 7% | 0% | 0% | 0% | 0% | 0% | 0% | 0% | 0% | 16% | 0% | 0% | 0% | 1% | 19% |
| O=C(Nc1n[nH]c2nc(-c3cccs3)c(Br)cc12)C1CC1 [SB-735297] | 0% | 3% | 4% | 0% | 5% | 0% | 0% | 99.4% | 29% | 29% | 8% | 0% | 11% | 16% | 0% | 0% | 0% | 0% | 0% | 0% |
| Cl.Cl.Cl.N#Cc1ccc(CCNc2nccc(-c3cccc(CN4CCNCC4)c3)n2)cc1 [GSK2137462] | 37% | 0% | 0% | 18% | 0% | 0% | 14% | 12% | 38% | 35% | 2% | 0% | 4% | 0% | 1% | 0% | 0% | 15% | 0% | 0% |
| COc1cccc(NC(=O)Nc2ccc(C)c(-c3ccc(C(=O)Nc4ccncc4)cc3)c2)c1 [GSK1398474] | 57% | 18% | 0% | 10% | 0% | 0% | 1% | 4% | 3% | 31% | 0% | 0% | 51% | 0% | 47% | 0% | 25% | 0% | 7% | 15% |
| CSc1ccc(-c2nc3n(c2-c2ccncc2)CCC3)cc1 [SKF-105561] | 0% | 0% | 9% | 0% | 20% | 0% | 0% | 3% | 0% | 0% | 1% | 8% | 21% | 4% | 0% | 36% | 0% | 3% | 23% | 6% |
| COc1ccc(CSc2nnc(-c3ccc4ncsc4c3)o2)cc1C(F)(F)F | 0% | 0% | 0% | 0% | 0% | 8% | 1% | 16% | 1% | 0% | 15% | 6% | 0% | 10% | 8% | 0% | 10% | 0% | 29% | 0% |
| CCc1ccc(-c2ccc3c(c2)-c2n[nH]cc2S(=O)(=O)N3C)cc1 | 0% | 8% | 0% | 0% | 0% | 0% | 0% | 0% | 0% | 0% | 19% | 12% | 17% | 0% | 0% | 0% | 0% | 0% | 20% | 0% |
| COc1cccc(C2=C(Nc3cc(Cl)c(O)c(Cl)c3)C(=O)NC2=O)c1 [SB-390767] | 13% | 100% | 29% | 0% | 0% | 44% | 5% | 10% | 9% | 0% | 0% | 0% | 0% | 0% | 30% | 1% | 0% | 100% | 13% | 28% |
| Cc1ccc(-c2nc(Nc3ccncc3)c3ccccc3n2)s1 [GSK189015] | 37% | 6% | 21% | 11% | 5% | 10% | 17% | 26% | 7% | 19% | 0% | 0% | 0% | 0% | 4% | 0% | 0% | 20% | 5% | 0% |
